From PubChem
hNpr1 antagonist = Natriuretic polypeptide receptor (hNpr1) antagonism - Primary qHTS | HEK293 hNpr1 GloSensor cGMP, ANP-stimulated luminescence | Potency, µM (series often up to 46.3 µM), usual class: inhibitors | 76,000 tested, 1.6% active | AID 1347048, 2019; calls by dose curve; note: nearly all actives have a fitted effect of over 60% in size
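HEK293 cells stably expressing human Npr1 and cGMP GloSensor pGS-40F, loaded 2 h with 2% GloSensor reagent, given compound 30 min at room temperature. Luminescence read before and 20 min after 0.1 nM hNppA.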
HEK cytotox = Cytotoxic Profiling in HEK 293 Cell Line of Diverse Libraries Using Quantitative High-Throughput Screening. 94,000 tested, 6.6% active. Potency, µM (series often up to 115 µM), actives largely listed as inhibitors. HEK 293 viability, ATP luminescence (CellTiter-Glo), 48-72 h. AID 1345083, 2018; note: nearly all actives have a fitted effect of over 60% in size
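ATP-coupled CellTiter-Glo luminescence served as viability read-out, recorded 10 min after reagent addition at room temperature. HEK 293 cells, 250 cells/well, had been incubated with pintool-transferred compound for 48 or 72 hr at 37 degree Celsius.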
GPT2 inhibitor = Primary qHTS assay for inhibitors of Glutamate pyruvate transaminase 2 (GPT2); 100,000 tested, 0.25% active; Recombinant GPT2, coupled pyruvate oxidase/HRP Amplex Red fluorescence; AID 1671188, 2021; Potency, µM (highest dose often 57.7 µM), most hits filed as inhibitors; Alanine aminotransferase 2 (Homo sapiens), Q8TD30; note: nearly all actives have a fitted effect of over 60% in size
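Fluorescence read-out: pyruvate from GPT2 turnover coupled to pyruvate oxidase, HRP and Amplex Red (0.2mM ThPP, 0.2U/mL PO and HRP, 50uM Amplex final). Substrates 250uM a-KG, 2mM L-alanine; enzyme 10ng/uL; 30 min RT.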
Luciferase inh = Firefly luciferase inhibition profiling of diverse chemical library using quantitative high-throughput screening | purified P. pyralis luciferase, luminescence, biochemical | Potency, µM (doses to about 115 µM), actives largely listed as inhibitors | 76,000 tested, 2.5% active | AID 1347043, 2019 | Luciferin 4-monooxygenase (Photinus pyralis), P08659; note: nearly all actives have a fitted effect of over 65% in size
Target sequence (P08659 whole entry, looked up): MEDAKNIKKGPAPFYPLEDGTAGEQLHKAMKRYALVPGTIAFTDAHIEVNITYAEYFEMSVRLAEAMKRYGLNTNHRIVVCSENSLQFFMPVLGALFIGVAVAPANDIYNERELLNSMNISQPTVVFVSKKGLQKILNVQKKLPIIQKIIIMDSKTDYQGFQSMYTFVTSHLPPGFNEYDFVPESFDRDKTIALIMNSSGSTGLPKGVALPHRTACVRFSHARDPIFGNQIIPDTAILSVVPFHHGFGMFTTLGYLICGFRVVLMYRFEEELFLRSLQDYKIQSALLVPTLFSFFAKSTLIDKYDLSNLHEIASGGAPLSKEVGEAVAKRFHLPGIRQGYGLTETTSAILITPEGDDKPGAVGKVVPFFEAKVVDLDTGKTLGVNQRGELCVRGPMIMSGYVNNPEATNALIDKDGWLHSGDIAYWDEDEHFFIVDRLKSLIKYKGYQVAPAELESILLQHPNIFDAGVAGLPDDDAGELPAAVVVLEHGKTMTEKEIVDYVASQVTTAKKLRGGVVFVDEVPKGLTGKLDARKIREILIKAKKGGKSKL
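FLuc 10nM, D-luciferin 10uM, ATP 10uM, Mg acetate 10mM, Tris acetate pH 7.5, Tween/BSA; cpd qHTS; enzyme added last; CCD luminescence.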
3T3 cytotox = Cytotoxic Profiling in NIH 3T3 Cell Line of Diverse Libraries Using Quantitative High-Throughput Screening; NIH 3T3 viability, CellTiter-Glo ATP luminescence, 48-72 h; 94,000 tested, 4.3% active; Potency, µM (top dose mostly 96.7 µM), most hits filed as inhibitors; note: nearly all actives have a fitted effect of over 55% in size
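NIH 3T3 cells at 400 cells/well received 23 nL of compound by pintool and were incubated 48 or 72 h at 37 °C. Viability was read as ATP-coupled CellTiter-Glo luminescence.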
Numbers stand for hits; . = inactive; ? = inconclusive; / = no result given; ! = not confirmed by another sample; [ ] = dose if it differs, or a comment. Rows were chosen to be rich in hits. Some 10% of all compounds tested hit in one or more screens of this group. Unless noted, calls come from the whole dose curve; as a rule, active = well fitted curve in the direction sought with a large enough effect; inconclusive = small, poorly fitted or top-dose-only effect, or another doubt; inactive = no such curve, though single readings can be large; an effect the other way counts as inactive or inconclusive.

SMILES	hNpr1 antagonist	HEK cytotox	GPT2 inhibitor	Luciferase inh	3T3 cytotox
CC(=O)NC1CCCN(Cc2cccc(-c3ccc(C)c(Cl)c3)c2)C1 (stereo not given)	/	20µM	.	/	35µM
COc1ccc(NC(=O)N2Cc3[nH]cnc3C[C@H]2c2nc(-c3ccc(OC)cc3)no2)cc1	.	.	.	?	?
Cc1cc(C)cc(-c2ccc(CN3CCCC3C(=O)NCCCc3ccccc3)cc2)c1 (stereo not given)	/	?	.	/	?
COc1ccccc1C(=O)NC[C@H]1Cn2c(-c3ccc(Cl)cc3)cnc2CO1	?	13µM	.	.	10µM
c1ccc2c(c1)COC1(CCNC1)CN2CC1CCCC1 (stereo not given)	/	50µM	.	/	35µM
CC(C)(C)c1ccc(-c2cc(C[C@H]3CNCC[C@H]3CC(=O)NCc3ccc(F)cc3)no2)cc1	.	28µM	.	.	25µM
CCCNC(=O)c1coc(COc2ccc3c(c2)C(c2ccc(C)cc2)N(C(=O)C2CC2)CC3)n1 (stereo not given)	.	?	.	.	?
Cc1ccc(-c2ccccc2CN2CCN(C(=O)N(C)C)CC2)cc1Cl	/	32µM	.	/	?
CC(C)CN1C(=O)CCc2cc(NC(=O)c3ccc(N(C)C)cc3)ccc21	.	28µM	.	?	?
CC#CCn1cc2c3c(cccc31)[C@H](CC(C)C)N[C@H](C(=O)NC1CCCC1)C2	.	44.7µM	.	.	35.5µM
O=C(c1cccc(Cl)c1)N1CCC2(C1)NC(=O)N(Cc1ccc(Cl)cc1)C2=O (stereo not given)	?	?	.	.	39.8µM
N#Cc1cccc(-c2c(C(=O)NCc3ccc(Cl)cc3)nc3sccn23)c1	/	?	.	/	35µM
CCOC(=O)C1(Cc2ccc(F)cc2F)CCCN(S(=O)(=O)c2c(C)noc2C)C1 (stereo not given)	.	40µM	.	.	?
CC(C)(C)CNc1cc(Cl)nc2ccnn12	.	?	.	.	.
O=C(NCC1CCCO1)C1CCN(C(=O)c2ncn3c2COC(c2ccc(F)cc2)C3)CC1 (stereo not given)	.	.	.	39.8µM	.
O=C(NCC1CCCCC1)c1nc2sccn2c1-c1ccccc1	/	?	.	/	28µM
CCN1CC(C(=O)NCc2cccc(-c3ccccc3)c2)CCC1=O (stereo not given)	?	35.5µM	.[11.5 µM]	.	?
CCC(=O)Nc1ccc(C2(C(=O)NCc3ccc(Br)cc3)CCC2)cc1	.	.	?	.	.
Cn1nccc1C(=O)N1CCC(N2C(=O)C3(CCCCC3)C2c2ccccc2)CC1 (stereo not given)	.	?	.	.	?
CC(=O)Nc1ccc2ncnc(N3CCCC3)c2c1	.	?	.	.	.
COC(=O)NC1CCCN(Cc2cccc(-c3ccc(C)c(Cl)c3)c2)C1 (stereo not given)	/	45µM	.	/	?
Cc1ccc(O)c(CN2CC[C@@H](c3ccc4ccccc4c3)[C@H](O)C2)n1	?	45µM	.	.	?
C=CCn1cc(CN(Cc2ccc(SC)cc2)C2CC2)c(C)n1	?	?	.	.	?
COCCNC(=O)c1nc2c(o1)CCN(Cc1ccc(OC)cc1)CC2	.	?	.	.	?
CCOCCn1nc(C)cc1C(=O)NC1CC(c2cc(=O)[nH]c(N)n2)C1 (stereo not given)	.	.	.	.	.
SMILES	hNpr1 antagonist	HEK cytotox	GPT2 inhibitor	Luciferase inh	3T3 cytotox
CCC1(C(=O)NCc2cccc(F)c2)CCCCC(=O)N1 (stereo not given)	.	.	.	.	.
O=C1NC2(CCN(Cc3ccc(F)cc3)C2)COc2ccccc21 (stereo not given)	.	?	.	.	28µM
Cc1nc(-c2c3n(c(=O)n(CC(=O)Nc4c(C)cccc4C)c2=O)CCCC3)no1	.	.	.	.	.
O=C(NC[C@H]1Cn2c(-c3ccc4c(c3)OCO4)cnc2CO1)c1ccc2c(c1)OCO2	.	63µM	.	?	28µM
O=C(Nc1ccccc1)N1CCC2(CC1)SCC(=O)N2c1ccc(Cl)cc1	.	?	.	22.4µM	?
Cc1ccccc1-c1cnc2n[nH]c(-c3ccccc3)c2n1	.	89µM	.	.	50µM
COCC1CN(C2CCC2)CC12CCN(Cc1ccc(OC)c(OC)c1)CC2 (stereo not given)	.	?	.	.	?
CC(Cc1cccnc1)NC(=O)c1cn(Cc2ccccc2C(F)(F)F)nn1 (stereo not given)	.	.	.	.	.
CC(C)CCN1CCC(Cc2ccc(C(=O)NC3CC3)cc2)CC1	.	?	.	.	?
CCCNC(=O)c1coc(COc2ccc3c(c2)C(c2ccc(F)cc2)N(C(=O)C(C)C)CC3)n1 (stereo not given)	.	?	.	.	22µM
COc1ccc(C2Cn3cnc(C(=O)N4CCC(C(=O)NCc5ccc(F)cc5)CC4)c3CO2)cc1 (stereo not given)	.	.	.	.	.
Cc1ccc(-c2nc(C(=O)NCc3cc(F)cc(F)c3)no2)cc1	.	32µM	.	.	?
Cc1ccc(C(=O)N2CCC(CCC(=O)N3CCN(c4ccccn4)CC3)CC2)cc1	?	?	.	20µM	.
O=C1NC2(CCN(Cc3ccccc3C(F)(F)F)CC2)COc2ccccc21	.	.	.	.	.
OC[C@@H]1CN(CC2CC2)C[C@H]1c1nc(-c2cccnc2)no1	.	.	.	?	.
O=C(C1CCCN(C2CCN(c3nnnn3-c3ccccc3)CC2)C1)N1CCCC1 (stereo not given)	.	.	.	.	.
Cc1ccc(NC(=O)C2CCN(c3cc(C(F)(F)F)ncn3)CC2)c(C)c1	?	?	.	.	.
COC[C@@H]1CN(S(=O)(=O)c2ccccc2F)C[C@H]1C(N)=O	.	.	.	.	.
O=C(NCc1ccc(Cl)cc1)c1noc(-c2ccc(F)cc2)n1	.	?	.	.	.
